Experiments:
[1] = molecular target: T1, Ephrin type-B receptor 1 (Homo sapiens) (UniProt P54762); conditions: at 10 µM
T1 sequence (whole entry): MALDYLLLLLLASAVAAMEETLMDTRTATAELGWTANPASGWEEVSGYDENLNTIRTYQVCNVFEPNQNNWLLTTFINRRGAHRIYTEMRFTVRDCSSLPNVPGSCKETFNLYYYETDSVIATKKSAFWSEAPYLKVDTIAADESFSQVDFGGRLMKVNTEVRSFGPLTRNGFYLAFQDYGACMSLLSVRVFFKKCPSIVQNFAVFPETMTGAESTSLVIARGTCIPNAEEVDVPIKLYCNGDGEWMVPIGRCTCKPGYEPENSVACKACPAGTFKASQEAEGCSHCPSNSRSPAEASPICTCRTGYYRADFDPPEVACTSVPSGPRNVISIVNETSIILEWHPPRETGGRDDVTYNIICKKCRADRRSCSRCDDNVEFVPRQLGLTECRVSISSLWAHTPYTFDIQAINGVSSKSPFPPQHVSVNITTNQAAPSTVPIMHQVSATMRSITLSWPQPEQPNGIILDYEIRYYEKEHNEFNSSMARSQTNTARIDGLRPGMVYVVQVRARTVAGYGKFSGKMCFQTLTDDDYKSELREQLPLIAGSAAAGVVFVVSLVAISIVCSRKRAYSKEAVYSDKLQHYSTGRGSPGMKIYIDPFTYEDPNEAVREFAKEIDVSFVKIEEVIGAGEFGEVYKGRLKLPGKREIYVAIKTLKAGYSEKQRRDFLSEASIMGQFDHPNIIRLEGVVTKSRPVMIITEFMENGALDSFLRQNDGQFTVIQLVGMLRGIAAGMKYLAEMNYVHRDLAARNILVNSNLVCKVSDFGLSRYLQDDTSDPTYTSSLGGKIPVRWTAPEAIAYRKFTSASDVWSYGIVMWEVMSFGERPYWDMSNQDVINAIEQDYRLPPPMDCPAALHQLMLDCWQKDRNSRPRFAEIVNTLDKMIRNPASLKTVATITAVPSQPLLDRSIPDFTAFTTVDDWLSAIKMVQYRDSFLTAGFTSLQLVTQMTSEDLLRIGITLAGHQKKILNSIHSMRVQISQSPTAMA

[2] = molecular target: T2, Ephrin type-B receptor 4 (Homo sapiens) (UniProt P54760); conditions: at 1 µM
T2 sequence (whole entry): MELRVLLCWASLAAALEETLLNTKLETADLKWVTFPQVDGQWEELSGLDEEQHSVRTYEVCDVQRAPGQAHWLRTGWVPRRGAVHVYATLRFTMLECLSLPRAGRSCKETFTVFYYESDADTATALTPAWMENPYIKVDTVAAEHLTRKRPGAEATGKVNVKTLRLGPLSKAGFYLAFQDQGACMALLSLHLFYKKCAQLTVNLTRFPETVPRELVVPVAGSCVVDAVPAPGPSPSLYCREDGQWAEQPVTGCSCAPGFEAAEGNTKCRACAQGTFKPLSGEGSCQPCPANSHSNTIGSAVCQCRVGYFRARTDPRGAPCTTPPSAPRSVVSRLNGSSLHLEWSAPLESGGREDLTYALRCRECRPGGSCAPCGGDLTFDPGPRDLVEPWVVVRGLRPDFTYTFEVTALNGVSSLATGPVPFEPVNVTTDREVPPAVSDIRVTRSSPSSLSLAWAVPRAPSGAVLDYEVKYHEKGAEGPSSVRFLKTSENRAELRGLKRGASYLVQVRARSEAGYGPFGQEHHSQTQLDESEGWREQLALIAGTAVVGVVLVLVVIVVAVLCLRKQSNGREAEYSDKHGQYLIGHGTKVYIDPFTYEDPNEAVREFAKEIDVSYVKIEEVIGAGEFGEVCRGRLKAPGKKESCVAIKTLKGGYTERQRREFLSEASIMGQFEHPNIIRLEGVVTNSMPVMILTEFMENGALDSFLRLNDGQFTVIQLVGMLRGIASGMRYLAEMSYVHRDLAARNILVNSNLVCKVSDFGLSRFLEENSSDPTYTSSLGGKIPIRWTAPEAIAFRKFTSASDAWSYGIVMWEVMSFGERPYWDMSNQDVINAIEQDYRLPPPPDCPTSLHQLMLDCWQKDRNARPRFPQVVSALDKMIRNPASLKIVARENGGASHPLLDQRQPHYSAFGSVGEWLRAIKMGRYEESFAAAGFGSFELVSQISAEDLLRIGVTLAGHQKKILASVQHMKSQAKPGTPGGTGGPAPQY

[3] = molecular target: Receptor tyrosine-protein kinase erbB-4 (Homo sapiens) (UniProt Q15303); conditions: at 10 µM
[4] = molecular target: T3, Ephrin type-A receptor 3 (Homo sapiens) (UniProt P29320); conditions: at 10 µM
T3 sequence (whole entry): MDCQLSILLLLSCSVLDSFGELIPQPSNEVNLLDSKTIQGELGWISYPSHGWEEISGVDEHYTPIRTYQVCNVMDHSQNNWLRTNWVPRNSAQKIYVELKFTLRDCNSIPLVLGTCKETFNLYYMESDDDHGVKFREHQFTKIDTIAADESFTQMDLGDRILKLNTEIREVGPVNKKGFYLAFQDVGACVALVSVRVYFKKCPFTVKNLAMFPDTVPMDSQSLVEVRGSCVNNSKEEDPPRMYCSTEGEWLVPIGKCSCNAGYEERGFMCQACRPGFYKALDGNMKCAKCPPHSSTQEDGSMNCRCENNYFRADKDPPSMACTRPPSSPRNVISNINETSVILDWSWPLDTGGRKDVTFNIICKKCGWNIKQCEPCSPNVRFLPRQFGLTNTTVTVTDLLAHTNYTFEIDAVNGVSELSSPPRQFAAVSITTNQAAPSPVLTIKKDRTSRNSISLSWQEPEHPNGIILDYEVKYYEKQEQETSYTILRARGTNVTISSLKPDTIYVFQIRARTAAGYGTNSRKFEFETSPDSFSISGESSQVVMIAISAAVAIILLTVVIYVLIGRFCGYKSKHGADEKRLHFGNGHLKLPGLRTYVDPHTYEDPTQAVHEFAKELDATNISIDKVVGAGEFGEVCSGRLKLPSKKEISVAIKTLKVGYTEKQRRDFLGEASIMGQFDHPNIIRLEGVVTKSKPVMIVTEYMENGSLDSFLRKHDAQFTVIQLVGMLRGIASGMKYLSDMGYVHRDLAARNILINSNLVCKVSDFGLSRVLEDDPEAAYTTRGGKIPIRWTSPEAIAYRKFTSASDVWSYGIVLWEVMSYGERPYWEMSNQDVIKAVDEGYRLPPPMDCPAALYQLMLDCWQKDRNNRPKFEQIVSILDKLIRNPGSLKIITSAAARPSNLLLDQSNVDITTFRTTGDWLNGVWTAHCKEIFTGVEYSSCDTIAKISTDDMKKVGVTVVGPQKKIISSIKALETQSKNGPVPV

[5] = molecular target: T4, Ephrin type-A receptor 8 (Homo sapiens) (UniProt P29322); conditions: at 1 µM
T4 sequence (whole entry): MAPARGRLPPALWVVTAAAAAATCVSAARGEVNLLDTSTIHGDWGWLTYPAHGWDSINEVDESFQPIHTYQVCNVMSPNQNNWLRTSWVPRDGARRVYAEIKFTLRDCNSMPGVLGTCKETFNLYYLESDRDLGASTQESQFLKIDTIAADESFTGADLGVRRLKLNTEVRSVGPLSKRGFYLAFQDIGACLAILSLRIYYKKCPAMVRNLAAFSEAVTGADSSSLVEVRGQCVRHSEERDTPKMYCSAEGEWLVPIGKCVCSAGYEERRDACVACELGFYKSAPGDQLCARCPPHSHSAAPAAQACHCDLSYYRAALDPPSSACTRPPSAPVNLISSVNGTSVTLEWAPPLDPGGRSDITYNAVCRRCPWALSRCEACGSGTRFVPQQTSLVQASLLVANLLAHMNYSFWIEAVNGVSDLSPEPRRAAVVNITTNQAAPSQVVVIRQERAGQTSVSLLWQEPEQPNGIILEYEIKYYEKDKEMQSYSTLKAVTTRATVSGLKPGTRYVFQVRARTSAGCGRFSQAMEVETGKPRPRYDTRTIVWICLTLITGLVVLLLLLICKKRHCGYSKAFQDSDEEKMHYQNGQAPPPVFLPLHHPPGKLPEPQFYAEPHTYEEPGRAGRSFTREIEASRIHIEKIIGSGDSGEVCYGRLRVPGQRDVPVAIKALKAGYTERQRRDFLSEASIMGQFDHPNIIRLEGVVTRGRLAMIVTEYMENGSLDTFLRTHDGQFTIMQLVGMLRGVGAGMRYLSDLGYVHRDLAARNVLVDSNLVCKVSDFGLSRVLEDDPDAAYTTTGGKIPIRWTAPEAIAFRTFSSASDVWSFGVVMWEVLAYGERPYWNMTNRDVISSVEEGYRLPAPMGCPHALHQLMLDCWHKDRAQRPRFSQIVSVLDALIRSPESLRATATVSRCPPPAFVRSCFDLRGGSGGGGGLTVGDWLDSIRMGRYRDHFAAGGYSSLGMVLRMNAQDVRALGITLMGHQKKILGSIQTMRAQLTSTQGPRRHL

[6] = molecular target: T4, Ephrin type-A receptor 8 (Homo sapiens); conditions: at 10 µM
[7] = molecular target: T1, Ephrin type-B receptor 1 (Homo sapiens); conditions: at 1 µM
[8] = molecular target: T5, Ephrin type-B receptor 2 (Homo sapiens) (UniProt P29323); conditions: at 1 µM
T5 sequence (whole entry): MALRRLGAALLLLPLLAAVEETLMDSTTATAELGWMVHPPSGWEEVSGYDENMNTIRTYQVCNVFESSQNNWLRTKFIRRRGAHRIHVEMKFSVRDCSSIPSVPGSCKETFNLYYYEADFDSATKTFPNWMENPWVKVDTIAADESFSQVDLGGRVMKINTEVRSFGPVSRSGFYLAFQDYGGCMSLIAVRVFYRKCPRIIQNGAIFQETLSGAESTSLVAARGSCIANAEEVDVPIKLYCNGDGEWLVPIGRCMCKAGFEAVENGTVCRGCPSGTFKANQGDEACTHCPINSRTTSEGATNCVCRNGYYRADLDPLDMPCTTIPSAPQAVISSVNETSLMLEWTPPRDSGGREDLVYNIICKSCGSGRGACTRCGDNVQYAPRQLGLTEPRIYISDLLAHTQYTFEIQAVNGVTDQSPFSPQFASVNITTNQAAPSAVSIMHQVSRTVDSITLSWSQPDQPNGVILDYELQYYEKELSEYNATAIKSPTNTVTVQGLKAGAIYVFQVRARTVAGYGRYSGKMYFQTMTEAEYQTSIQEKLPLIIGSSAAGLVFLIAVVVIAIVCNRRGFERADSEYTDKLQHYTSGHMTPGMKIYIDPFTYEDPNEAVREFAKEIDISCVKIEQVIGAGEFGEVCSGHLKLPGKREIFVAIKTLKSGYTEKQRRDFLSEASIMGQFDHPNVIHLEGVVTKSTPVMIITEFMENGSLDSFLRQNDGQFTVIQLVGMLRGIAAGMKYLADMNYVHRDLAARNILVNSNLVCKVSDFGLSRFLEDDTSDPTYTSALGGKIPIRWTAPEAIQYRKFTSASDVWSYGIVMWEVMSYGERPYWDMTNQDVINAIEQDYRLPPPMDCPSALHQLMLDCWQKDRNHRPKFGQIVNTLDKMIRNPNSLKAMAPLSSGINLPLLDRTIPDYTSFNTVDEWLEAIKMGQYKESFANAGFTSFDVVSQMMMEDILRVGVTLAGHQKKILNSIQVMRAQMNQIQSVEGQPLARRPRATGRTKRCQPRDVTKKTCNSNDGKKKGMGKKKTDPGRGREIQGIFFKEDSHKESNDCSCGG

[9] = molecular target: T5, Ephrin type-B receptor 2 (Homo sapiens); conditions: at 10 µM
[10] = molecular target: T6, Ephrin type-B receptor 3 (Homo sapiens) (UniProt P54753); conditions: at 1 µM
T6 sequence (whole entry): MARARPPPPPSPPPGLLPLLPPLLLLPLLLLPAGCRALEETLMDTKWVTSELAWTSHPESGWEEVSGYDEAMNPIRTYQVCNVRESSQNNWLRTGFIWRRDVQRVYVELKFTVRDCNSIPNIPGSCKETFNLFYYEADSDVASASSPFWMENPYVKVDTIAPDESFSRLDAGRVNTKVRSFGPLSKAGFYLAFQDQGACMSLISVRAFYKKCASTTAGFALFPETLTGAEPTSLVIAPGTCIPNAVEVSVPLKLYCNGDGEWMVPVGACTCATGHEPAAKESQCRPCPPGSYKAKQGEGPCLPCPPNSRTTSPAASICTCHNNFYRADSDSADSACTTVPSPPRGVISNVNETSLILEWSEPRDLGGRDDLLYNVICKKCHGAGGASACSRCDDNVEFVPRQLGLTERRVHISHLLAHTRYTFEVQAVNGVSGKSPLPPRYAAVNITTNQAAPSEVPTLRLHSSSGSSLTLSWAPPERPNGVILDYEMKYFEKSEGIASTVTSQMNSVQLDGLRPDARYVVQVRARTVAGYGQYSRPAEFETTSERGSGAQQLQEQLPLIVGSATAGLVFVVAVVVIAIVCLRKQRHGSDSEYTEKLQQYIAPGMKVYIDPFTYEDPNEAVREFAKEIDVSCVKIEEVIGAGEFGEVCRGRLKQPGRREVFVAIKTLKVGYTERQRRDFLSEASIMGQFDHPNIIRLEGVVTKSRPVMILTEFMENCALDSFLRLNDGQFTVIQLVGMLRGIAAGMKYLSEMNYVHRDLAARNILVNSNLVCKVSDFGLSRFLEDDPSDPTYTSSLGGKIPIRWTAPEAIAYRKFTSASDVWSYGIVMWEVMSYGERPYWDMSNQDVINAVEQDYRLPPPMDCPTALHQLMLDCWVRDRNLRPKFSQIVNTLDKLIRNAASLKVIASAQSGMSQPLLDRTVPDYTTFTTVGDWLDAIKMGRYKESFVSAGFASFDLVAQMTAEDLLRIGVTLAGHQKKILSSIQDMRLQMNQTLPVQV

[11] = molecular target: T2, Ephrin type-B receptor 4 (Homo sapiens); conditions: at 10 µM
[12] = molecular target: Focal adhesion kinase 1 (Homo sapiens) (UniProt Q05397); conditions: at 1 µM
[13] = molecular target: Ephrin type-A receptor 7 (Homo sapiens) (UniProt Q15375); conditions: at 1 µM
[14] = molecular target: Ephrin type-A receptor 7 (Homo sapiens) (UniProt Q15375); conditions: at 10 µM

Sequence of Receptor tyrosine-protein kinase erbB-4 (Homo sapiens) (Q15303 whole entry): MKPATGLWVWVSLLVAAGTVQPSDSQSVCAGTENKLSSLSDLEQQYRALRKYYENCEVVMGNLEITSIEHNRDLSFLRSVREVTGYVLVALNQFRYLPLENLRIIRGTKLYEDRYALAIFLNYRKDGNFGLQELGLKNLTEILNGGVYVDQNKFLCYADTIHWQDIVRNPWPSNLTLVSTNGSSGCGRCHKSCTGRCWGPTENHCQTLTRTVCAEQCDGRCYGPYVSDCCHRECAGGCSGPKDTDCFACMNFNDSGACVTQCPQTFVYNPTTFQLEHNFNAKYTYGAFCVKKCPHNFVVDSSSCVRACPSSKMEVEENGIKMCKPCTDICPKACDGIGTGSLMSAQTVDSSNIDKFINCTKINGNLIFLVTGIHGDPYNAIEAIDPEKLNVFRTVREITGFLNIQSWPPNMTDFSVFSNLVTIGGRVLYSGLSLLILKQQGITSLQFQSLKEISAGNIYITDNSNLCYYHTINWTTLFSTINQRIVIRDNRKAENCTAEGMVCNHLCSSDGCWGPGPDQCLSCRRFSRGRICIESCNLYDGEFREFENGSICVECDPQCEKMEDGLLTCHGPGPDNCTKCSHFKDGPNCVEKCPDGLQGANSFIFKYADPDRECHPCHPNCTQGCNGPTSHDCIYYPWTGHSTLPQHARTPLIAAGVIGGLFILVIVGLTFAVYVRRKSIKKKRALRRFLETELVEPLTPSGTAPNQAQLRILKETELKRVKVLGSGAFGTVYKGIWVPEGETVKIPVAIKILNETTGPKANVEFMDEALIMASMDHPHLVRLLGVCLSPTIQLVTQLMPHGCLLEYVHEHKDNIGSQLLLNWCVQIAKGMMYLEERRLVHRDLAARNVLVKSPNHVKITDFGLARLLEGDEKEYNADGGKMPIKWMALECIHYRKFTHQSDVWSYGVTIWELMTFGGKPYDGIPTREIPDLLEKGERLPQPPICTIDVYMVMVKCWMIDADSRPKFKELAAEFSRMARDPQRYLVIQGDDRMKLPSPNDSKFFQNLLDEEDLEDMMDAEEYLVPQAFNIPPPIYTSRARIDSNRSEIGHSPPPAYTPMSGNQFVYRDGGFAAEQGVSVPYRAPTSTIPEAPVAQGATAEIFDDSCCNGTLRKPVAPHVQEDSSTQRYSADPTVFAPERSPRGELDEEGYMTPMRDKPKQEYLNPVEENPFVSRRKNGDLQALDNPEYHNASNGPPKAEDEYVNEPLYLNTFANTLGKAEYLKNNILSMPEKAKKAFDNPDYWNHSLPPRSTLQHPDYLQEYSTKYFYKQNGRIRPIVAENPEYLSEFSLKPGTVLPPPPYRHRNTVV
Sequence of Ephrin type-A receptor 7 (Homo sapiens) (Q15375 28-998 limits assumed): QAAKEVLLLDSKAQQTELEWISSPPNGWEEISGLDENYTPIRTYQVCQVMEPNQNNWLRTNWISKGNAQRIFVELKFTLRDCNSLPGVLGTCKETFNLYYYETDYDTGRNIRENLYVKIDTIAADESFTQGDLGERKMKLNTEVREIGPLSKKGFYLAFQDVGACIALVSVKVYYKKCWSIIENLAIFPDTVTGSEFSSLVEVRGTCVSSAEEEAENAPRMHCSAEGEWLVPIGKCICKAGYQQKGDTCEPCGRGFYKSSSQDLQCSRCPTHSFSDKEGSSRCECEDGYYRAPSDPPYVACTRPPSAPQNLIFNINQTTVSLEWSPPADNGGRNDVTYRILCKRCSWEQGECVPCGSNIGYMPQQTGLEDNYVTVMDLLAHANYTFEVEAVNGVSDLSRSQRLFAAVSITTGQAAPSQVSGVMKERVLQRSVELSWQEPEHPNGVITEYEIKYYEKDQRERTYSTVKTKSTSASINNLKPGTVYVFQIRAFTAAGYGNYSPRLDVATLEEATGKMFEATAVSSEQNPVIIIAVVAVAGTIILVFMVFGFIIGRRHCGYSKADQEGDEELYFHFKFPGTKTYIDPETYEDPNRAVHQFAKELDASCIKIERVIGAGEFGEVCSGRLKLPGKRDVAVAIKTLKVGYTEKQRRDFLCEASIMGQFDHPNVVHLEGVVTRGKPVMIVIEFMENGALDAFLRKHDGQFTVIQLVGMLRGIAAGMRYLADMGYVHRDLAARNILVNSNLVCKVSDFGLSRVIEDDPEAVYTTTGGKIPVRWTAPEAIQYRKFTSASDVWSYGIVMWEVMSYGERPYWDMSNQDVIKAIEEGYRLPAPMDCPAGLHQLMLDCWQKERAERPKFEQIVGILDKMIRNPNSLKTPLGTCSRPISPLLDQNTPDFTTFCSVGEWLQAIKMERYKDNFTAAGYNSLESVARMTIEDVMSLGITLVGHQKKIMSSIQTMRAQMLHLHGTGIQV
Sequence of Focal adhesion kinase 1 (Homo sapiens) (Q05397 2-1052 limits assumed): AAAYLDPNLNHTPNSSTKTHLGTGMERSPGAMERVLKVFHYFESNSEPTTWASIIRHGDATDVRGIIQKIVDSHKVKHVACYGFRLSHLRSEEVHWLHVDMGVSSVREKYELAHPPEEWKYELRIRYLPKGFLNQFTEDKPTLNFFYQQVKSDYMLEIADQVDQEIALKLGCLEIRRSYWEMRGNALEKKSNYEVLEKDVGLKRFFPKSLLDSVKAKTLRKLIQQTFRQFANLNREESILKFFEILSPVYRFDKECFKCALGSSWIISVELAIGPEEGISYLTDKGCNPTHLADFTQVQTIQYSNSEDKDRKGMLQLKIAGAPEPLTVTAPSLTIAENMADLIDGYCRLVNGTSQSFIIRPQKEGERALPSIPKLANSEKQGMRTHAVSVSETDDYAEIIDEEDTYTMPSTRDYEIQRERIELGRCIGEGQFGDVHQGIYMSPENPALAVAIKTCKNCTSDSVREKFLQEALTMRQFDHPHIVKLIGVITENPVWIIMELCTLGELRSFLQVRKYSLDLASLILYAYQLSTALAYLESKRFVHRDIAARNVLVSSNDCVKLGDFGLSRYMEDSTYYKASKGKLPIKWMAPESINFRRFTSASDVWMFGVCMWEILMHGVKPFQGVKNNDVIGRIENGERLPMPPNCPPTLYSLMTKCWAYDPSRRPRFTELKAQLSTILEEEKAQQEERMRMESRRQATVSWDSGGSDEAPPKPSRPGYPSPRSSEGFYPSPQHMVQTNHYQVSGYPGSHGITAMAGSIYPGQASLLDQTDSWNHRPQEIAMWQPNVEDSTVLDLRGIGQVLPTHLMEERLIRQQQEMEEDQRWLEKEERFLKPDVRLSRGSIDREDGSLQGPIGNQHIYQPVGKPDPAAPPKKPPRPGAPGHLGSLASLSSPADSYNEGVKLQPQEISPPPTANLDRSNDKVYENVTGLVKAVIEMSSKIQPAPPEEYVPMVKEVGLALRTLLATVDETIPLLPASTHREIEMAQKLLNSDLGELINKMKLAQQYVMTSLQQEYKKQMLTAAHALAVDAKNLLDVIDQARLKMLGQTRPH

SMILES: N#Cc1c(NC(=O)c2cccc3ccccc23)sc2c1CCCC2
- residual activity [1]: 95%
- residual activity [2]: 90%
- residual activity [3]: 94%

SMILES: O=C(Nc1nc2ccccc2n1CCN1CCOCC1)c1cccc([N+](=O)[O-])c1
- residual activity [4]: 81%
- residual activity [5]: 108%
- residual activity [6]: 103%
- residual activity [7]: 100%
- residual activity [1]: 103%
- residual activity [8]: 113%
- residual activity [9]: 110%
- residual activity [10]: 110% (inactive)
- residual activity [11]: 109%
- residual activity [12]: 131%

SMILES: O=C1NC(=O)C(c2c[nH]c3ccccc23)=C1c1c[nH]c2ccccc12
- residual activity [13]: 99%
- residual activity [14]: 67%
- residual activity [7]: 83%
- residual activity [1]: 39%
- residual activity [11]: 82%
- residual activity [3]: 73%
- residual activity [12]: 122%

From ChEMBL document CHEMBL2218924, “A broad activity screen in support of a chemogenomic map for kinase signalling research and drug discovery” (Biochem J, 2013)
